We go through nine molecules from PubChem BioAssay.

Molecules are shown by their SMILES. This is one part of the list. The source made the active and inactive calls. Rule as the data show it, unless noted: active = binding response below about 74% or above about 130%; inactive = in between.

Test [1] addresses Regulator of G-protein signaling 16 (Homo sapiens) (UniProt O15492). Put plainly: small molecules altering RGS protein interactions with GNAO1 – biochemical, multiplexed beads, flow cytometry, RGS4/7/8/16/19, primary screen (AID 1504).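 Also: fluorescently labeled Galpha-o bound to GDP with aluminium fluoride binding biotinylated RGS beads.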 The following applies: multiplexed bead flow cytometry, measured here: RGS16 interaction, at 10 µM. In general terms: A flow cytometer gives signals particle by particle.

The target in test [2] is Regulator of G-protein signaling 19 (Homo sapiens) (UniProt P49795). The description is as above. The following applies: multiplexed bead flow cytometry, measured here: RGS19 interaction, at 10 µM.
For test [3], the target named is Regulator of G-protein signaling 7 (Homo sapiens) (UniProt P49802). The test is described as above. The following applies: multiplexed bead flow cytometry, measured here: RGS7 interaction, at 10 µM.
Test [4] deals with Regulator of G-protein signaling 8 (Homo sapiens) (UniProt P57771). The description is as above. The following applies: multiplexed bead flow cytometry, measured here: RGS8 interaction, at 10 µM.
Test [5] in a line: interference with biotin-avidin bead interaction – biochemical, flow cytometry, bead-based, counter-screen for RGS protein interaction modulators (AID 1783;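 active = inhibition above 50%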;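 also: median green fluorescence of gated singlet beads compared with DMSO control wells; 0% = DMSO wells and 100% = complete loss of bead fluorescence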). The following applies: streptavidin beads, fluorescein-biotin binding; at 10 µM, stronger effect = higher value.
Test [6] deals with Guanine nucleotide-binding protein G(o) subunit alpha (Homo sapiens) (UniProt P09471). Put plainly: retest of RGS8-Galphao interaction hits – biochemical, multiplexed bead flow cytometry, single concentration, confirmation (AID 1836; in the data active = binding response below about 72% or above about 130%; inactive = in between;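 also: Galphao activated as GDP AlF4 complex before binding bead RGS8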). The following applies: bead-based flow cytometry RGS8-Galphao binding, fluorescence; at 10 µM; actives lie on both sides.
Sequence of Guanine nucleotide-binding protein G(o) subunit alpha (Homo sapiens) (P09471 whole entry, looked up): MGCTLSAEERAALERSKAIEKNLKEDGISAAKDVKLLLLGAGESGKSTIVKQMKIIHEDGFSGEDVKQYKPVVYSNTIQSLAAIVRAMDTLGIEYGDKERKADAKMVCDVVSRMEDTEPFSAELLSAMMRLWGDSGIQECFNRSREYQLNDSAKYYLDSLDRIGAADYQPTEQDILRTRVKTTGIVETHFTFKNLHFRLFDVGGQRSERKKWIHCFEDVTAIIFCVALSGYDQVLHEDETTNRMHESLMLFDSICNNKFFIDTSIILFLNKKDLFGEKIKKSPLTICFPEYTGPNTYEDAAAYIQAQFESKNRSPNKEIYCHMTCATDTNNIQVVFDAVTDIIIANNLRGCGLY
The target is the same in test [7]. The test can be described thus: retest of RGS7-Galphao interaction hits – biochemical, multiplexed bead flow cytometry, single concentration, confirmation (AID 1837; in the data active = response below about 75% or above about 130%; inactive = in between;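 also: fluorescent Galphao activated with GDP and aluminum fluoride binding bead-coupled RGS7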). The following applies: bead-based flow cytometry RGS7-Galphao binding; at 10 µM; actives lie on both sides.
In test [8] the target is Regulator of G-protein signaling 16 (Homo sapiens) + Guanine nucleotide-binding protein G(o) subunit alpha (Homo sapiens) (UniProt O15492+P09471). Put plainly: RGS16 and Galphao interaction regulators – biochemical, single concentration, multiplexed bead flow cytometry, confirmation (AID 1838; in the data active = response below about 74% or above about 130%; inactive = in between;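 also: Galphao activated as the GDP aluminium fluoride complex binding bead-coupled RGS16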). The following applies: bead-based flow cytometry, at 10 µM, actives lie on both sides.
Sequence of Regulator of G-protein signaling 16 (Homo sapiens) + Guanine nucleotide-binding protein G(o) subunit alpha (Homo sapiens) (O15492 whole entry, looked up): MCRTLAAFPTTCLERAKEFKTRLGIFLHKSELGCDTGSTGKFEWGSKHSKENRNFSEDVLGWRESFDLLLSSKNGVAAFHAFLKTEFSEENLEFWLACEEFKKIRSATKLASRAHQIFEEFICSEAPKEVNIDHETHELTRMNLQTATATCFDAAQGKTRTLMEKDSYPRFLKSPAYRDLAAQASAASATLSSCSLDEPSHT
Sequence of Regulator of G-protein signaling 16 (Homo sapiens) + Guanine nucleotide-binding protein G(o) subunit alpha (Homo sapiens) (P09471 whole entry, looked up): as the sequence (P09471 whole entry, looked up) above

Test [9] concerns the target Guanine nucleotide-binding protein G(o) subunit alpha (Homo sapiens) (UniProt P09471). The test can be described thus: RGS4 and Galphao interaction regulators – biochemical, single concentration, multiplexed bead flow cytometry, confirmation (AID 1840). The following applies: at 10 µM, actives lie on both sides.
Test [10] concerns the target Guanine nucleotide-binding protein G(o) subunit alpha (Homo sapiens) + Regulator of G-protein signaling 19 (Homo sapiens) (UniProt P09471+P49795). Put plainly: RGS19 interaction with Gαo, hit retest – biochemical, single point, multiplexed bead flow cytometry, confirmation (AID 1841; in the data active = response below about 50% or above about 160%; inactive = in between;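 also: 100% = no compound control and 0% = blank background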). The following applies: bead-based flow cytometry RGS19-Galphao binding; at 10 µM; actives lie on both sides.

Sequence of Guanine nucleotide-binding protein G(o) subunit alpha (Homo sapiens) + Regulator of G-protein signaling 19 (Homo sapiens) (P09471 whole entry, looked up): as above
Sequence of Guanine nucleotide-binding protein G(o) subunit alpha (Homo sapiens) + Regulator of G-protein signaling 19 (Homo sapiens) (P49795 whole entry, looked up): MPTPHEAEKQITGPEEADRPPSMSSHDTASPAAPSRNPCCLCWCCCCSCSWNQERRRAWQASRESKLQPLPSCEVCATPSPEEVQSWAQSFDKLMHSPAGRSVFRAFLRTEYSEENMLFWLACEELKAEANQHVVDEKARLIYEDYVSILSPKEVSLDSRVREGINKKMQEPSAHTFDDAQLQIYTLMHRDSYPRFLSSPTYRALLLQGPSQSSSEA

As for `CC(=O)c1ccc(NC(=S)NC(=O)CC(C)C)cc1`, the RGS16–Galpha-o binding response in test [1] stood at 21.8%. In test [2], the RGS19–Galpha-o binding response turned out to be 162%. Also, the RGS7–Galpha-o binding response in test [3] was 91.6%. In test [4], the RGS8–Galpha-o binding response is 81.4%. Moreover, the inhibition (commonly the drop in the measured response relative to a control, in per cent) in test [5] was 3.2% (inactive). Moreover, the binding response (% of control) in [6] is 99.1% (inactive); in test [9] it was 93.6% (inactive). The response (percent of control binding) was 86.2% (inactive) in test [7] and 87.5% (inactive) in test [10]. The response (% of control binding) in test [8] was 93.9% (inactive).

For `CC(NC(=O)COC(=O)C1CCN(S(=O)(=O)c2ccccc2C(F)(F)F)CC1)c1ccccc1` (centres undefined), the RGS16–Galpha-o binding response in [1] is 327%. The RGS19–Galpha-o binding response in [2] was -23.1%. In addition, the RGS7–Galpha-o binding response in test [3] was 115%. For the same molecule, the RGS8–Galpha-o binding response in test [4] is 148%. In addition, the inhibition in test [5] was -0.6% (inactive). Further, the binding response (% of control) in test [6] was 98.3% (inactive); in [9] it was 97.2% (inactive). Also, the results for the response (percent of control binding) in test [7] and in [10] were 96.9% (inactive) and 97.7% (inactive), respectively. The response (% of control binding) in test [8] is 99.8% (inactive).

Consider `Cn1c(=O)c2c(n(Cc3ccccc3)c1=O)NC(=O)C2CC(=O)N1CCc2ccccc2C1` (centres undefined), for which the RGS16–Galpha-o binding response in test [1] was -1.02%. In addition, in [2], the RGS19–Galpha-o binding response came out at 241%. Also, the RGS7–Galpha-o binding response in test [3] came out at 13.5%. Moreover, the RGS8–Galpha-o binding response in test [4] was found to be 12.1%. Moreover, the inhibition in test [5] is 0.9% (inactive). The binding response (% of control) in test [6] was 100% (inactive); in [9] it was 105% (inactive). Besides, the results for the response (percent of control binding) in [7] and in test [10] were 112% (inactive) and 102% (inactive), respectively. In addition, the response (% of control binding) in [8] is 95.4% (inactive).

Regarding `CN(C)CCN=c1cc(-c2ccccc2)oc2ccc(Cl)cc12`, the RGS16–Galpha-o binding response in [1] was 103%. Besides, in [2], the RGS19–Galpha-o binding response was found to be 95.4%. The RGS7–Galpha-o binding response in test [3] was found to be 155%. The RGS8–Galpha-o binding response in test [4] came out at 102%. Moreover, the inhibition in test [5] is -3.8% (inactive). Besides, the binding response (% of control) in [6] and in test [9] was 107% (inactive) throughout. In addition, the results for the response (percent of control binding) in test [7] and in [10] were 111% (inactive) and 108% (inactive), respectively. In [8], the response (% of control binding) was 113% (inactive).

Regarding `Oc1ccc(N=Nc2nccs2)c(O)c1`, the RGS16–Galpha-o binding response in test [1] was -16.2%. Moreover, the RGS19–Galpha-o binding response in test [2] is 158%. In addition, the RGS7–Galpha-o binding response in test [3] stood at 270%. The molecule also had an RGS8–Galpha-o binding response in test [4] of 6.26%. In test [5], the inhibition was -1.7% (inactive). For the same molecule, the binding response (% of control) in test [6] was 99% (inactive); in [9] it was 98.7% (inactive). Further, the response (percent of control binding) in test [7] is 96.5% (inactive); in [10] it was 99.6% (inactive). Besides, the response (% of control binding) in [8] is 97.6% (inactive).

In the case of `CCCC(=O)n1nc(-c2ccccc2)nc1N`, the RGS16–Galpha-o binding response in [1] came out at 14.9%. In test [2], the RGS19–Galpha-o binding response was -92.7%. Besides, in [3], the RGS7–Galpha-o binding response came out at 23.4%. Besides, the RGS8–Galpha-o binding response in test [4] turned out to be 20.9%.

With `Cc1cc(C)cc(N(CC(=O)Nc2c(C)n(C)n(-c3ccccc3)c2=O)S(C)(=O)=O)c1`, the RGS16–Galpha-o binding response in test [1] was -28.4%. Besides, the RGS19–Galpha-o binding response in test [2] is 156%. Also, the RGS7–Galpha-o binding response in test [3] was -21.3%. In test [4], this molecule had an RGS8–Galpha-o binding response of 1.54%. The inhibition in test [5] is -0.5% (inactive). Moreover, the binding response (% of control) is 104% (inactive) in test [6] and 103% (inactive) in test [9]. Further, the response (percent of control binding) was 104% (inactive) in [7] and 108% (inactive) in test [10]. In addition, the response (% of control binding) in [8] was 108% (inactive).

`CCN(CC)S(=O)(=O)c1cccc(-c2n[nH]c(=S)n2/N=C/c2ccc(C(=O)OC)cc2)c1`: the RGS16–Galpha-o binding response in test [1] was found to be 334%. Further, the RGS19–Galpha-o binding response in test [2] was 35.5%. For the same molecule, the RGS7–Galpha-o binding response in test [3] came out at 133%. Moreover, in test [4], the RGS8–Galpha-o binding response came out at 124%. In addition, the inhibition in [5] is -1.2% (inactive). The binding response (% of control) is 77.7% (inactive) in test [6] and 91% (inactive) in [9]. For the same molecule, the response (percent of control binding) in [7] was 113% (inactive); in test [10], 66.1% (inactive). For the same molecule, in [8], the response (% of control binding) was 74% (active).

`Cc1cc(=O)n2[nH]c(-c3sccc3-n3c(C)ccc3C)cc2n1`: the RGS16–Galpha-o binding response in test [1] was found to be 44.4%. Besides, the RGS19–Galpha-o binding response in test [2] was determined as 5890%. Besides, the RGS7–Galpha-o binding response in test [3] is -34.3%. The RGS8–Galpha-o binding response in test [4] is 61.1%. The inhibition in test [5] was -1.8% (inactive). The binding response (% of control) in test [6] is 103% (inactive); in test [9], 89.2% (inactive). The response (percent of control binding) in test [7] was 86.4% (inactive); in test [10], 80.1% (inactive). In test [8], the response (% of control binding) is 95.8% (inactive).
